# Assay results published in paper PMC7862700, “An all-to-all approach to the identification of sequence-specific readers for epigenetic DNA modifications on cytosine”.
# Experiments:
# Assay in all cases: DAPPL (digital affinity profiling via proximity ligation, sequencing); 10 mM Tris-HCl pH 7.5, 50 mM NaCl, 1 mM DTT, 4% glycerol, room temperature, 30 min; GST-TFs on glutathione beads, 16-mer random dsDNA library, 0.1% formaldehyde crosslink after washing; high values mean tight binding
# Conditions in all cases: protein: recombinant; tags: N-terminal GST; dsDNA, one strand shown
# FLI1 = molecular target: T1, FLI1 (Homo sapiens, UniProt Q01543 1-452)
# T1 sequence: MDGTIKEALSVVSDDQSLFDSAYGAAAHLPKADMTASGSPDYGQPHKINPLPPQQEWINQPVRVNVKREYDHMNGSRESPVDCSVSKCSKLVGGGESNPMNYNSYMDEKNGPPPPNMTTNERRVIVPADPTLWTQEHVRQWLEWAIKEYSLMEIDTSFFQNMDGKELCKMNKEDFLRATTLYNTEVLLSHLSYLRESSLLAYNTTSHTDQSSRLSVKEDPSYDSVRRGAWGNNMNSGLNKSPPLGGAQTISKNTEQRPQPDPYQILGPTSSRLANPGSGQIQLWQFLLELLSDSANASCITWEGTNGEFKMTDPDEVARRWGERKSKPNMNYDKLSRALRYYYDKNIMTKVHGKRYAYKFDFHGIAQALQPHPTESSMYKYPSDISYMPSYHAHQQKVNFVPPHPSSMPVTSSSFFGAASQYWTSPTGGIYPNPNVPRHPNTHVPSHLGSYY
# In short: (§1)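 Beads coated with glutathione captured GST-fused human transcription factors that had been expressed in yeast, and the factors were then given DNA barcodes and pooled with a tag-only sample. The pools were incubated with 200 nmole of a random double-stranded 16-mer DNA library in Tris/NaCl/DTT/glycerol buffer for 30 min at room temperature, washed, crosslinked with 0.1% formaldehyde and proximity-ligated with BsaI/T4 ligase at 37 °C for 1 h. PCR amplification and Illumina NextSeq500 sequencing came last. Binding signal is each hexamer's read frequency for a factor divided by its frequency for the tag-only sample.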
# ELK1 = molecular target: T2, ELK1 (Homo sapiens, UniProt P19419 1-428)
# T2 sequence: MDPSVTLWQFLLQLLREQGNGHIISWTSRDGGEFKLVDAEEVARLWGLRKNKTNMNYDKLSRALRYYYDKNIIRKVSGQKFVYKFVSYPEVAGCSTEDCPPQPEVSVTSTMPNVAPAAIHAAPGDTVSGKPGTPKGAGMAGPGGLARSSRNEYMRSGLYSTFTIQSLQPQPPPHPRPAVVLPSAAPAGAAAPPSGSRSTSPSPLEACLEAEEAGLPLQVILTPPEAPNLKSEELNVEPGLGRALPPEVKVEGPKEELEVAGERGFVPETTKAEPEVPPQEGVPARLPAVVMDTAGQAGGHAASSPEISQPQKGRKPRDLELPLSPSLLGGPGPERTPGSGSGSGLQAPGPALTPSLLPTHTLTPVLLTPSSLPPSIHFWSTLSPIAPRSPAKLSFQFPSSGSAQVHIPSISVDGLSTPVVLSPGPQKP
# In short: as §1
# GABPA = molecular target: T3, GABPA (Homo sapiens, UniProt Q06546 1-454)
# T3 sequence: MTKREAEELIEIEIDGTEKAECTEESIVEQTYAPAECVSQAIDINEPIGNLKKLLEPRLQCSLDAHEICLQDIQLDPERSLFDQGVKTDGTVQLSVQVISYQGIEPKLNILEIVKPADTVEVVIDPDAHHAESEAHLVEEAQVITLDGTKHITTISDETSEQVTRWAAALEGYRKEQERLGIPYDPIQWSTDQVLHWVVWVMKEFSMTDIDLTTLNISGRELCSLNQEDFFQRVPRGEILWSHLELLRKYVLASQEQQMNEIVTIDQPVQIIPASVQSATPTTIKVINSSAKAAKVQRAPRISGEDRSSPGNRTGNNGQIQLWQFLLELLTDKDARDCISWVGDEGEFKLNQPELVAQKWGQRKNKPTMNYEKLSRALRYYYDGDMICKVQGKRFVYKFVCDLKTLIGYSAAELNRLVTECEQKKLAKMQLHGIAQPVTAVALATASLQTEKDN
# In short: as §1
# ERG = molecular target: T4, ERG (Homo sapiens, UniProt P11308 1-479)
# T4 sequence: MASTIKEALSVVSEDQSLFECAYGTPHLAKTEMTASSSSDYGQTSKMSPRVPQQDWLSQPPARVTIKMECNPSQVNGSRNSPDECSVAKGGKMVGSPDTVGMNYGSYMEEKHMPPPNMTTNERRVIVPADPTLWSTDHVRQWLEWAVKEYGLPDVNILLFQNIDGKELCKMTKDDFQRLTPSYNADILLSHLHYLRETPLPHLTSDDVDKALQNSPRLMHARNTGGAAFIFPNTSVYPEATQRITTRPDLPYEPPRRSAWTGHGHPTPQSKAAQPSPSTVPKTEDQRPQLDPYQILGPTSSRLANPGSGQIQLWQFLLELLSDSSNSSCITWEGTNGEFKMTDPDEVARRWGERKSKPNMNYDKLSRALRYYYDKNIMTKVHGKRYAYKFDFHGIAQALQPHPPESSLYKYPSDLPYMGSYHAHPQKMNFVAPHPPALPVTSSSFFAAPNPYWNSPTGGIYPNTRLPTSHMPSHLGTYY
# In short: as §1
# ELF1 = ELF1 (Homo sapiens, UniProt P32519 1-619)
# In short: as §1
# EHF = molecular target: T5, EHF (Homo sapiens, UniProt Q9NZC4 1-300)
# T5 sequence: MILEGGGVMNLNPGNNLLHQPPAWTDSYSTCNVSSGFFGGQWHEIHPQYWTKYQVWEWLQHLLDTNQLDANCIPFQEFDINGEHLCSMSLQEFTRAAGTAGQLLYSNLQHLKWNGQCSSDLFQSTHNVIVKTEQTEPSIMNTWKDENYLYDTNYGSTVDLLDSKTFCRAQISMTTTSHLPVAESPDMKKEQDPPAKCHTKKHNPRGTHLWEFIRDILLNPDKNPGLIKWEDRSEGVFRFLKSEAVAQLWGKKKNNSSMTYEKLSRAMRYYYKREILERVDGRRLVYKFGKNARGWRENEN
# In short: as §1
# SPI1 = SPI1 (Homo sapiens, UniProt P17947 1-270)
# In short: as §1
# SPIB = SPIB (Homo sapiens, UniProt Q01892 1-262)
# In short: as §1
# ELK3 = molecular target: T6, ELK3 (Homo sapiens, UniProt P41970 1-407)
# T6 sequence: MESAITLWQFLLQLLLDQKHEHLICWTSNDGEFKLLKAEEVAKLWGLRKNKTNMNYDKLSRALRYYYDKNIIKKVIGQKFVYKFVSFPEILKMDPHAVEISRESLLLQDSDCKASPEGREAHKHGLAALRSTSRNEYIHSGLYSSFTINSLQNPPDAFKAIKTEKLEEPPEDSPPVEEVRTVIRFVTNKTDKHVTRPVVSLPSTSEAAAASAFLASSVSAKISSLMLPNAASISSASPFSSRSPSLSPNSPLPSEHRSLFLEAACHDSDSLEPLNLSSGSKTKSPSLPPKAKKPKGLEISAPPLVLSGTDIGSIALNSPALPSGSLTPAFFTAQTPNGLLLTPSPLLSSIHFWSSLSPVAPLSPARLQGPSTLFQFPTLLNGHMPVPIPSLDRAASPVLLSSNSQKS
# In short: as §1
# Chain of ELF1 (P32519 whole entry): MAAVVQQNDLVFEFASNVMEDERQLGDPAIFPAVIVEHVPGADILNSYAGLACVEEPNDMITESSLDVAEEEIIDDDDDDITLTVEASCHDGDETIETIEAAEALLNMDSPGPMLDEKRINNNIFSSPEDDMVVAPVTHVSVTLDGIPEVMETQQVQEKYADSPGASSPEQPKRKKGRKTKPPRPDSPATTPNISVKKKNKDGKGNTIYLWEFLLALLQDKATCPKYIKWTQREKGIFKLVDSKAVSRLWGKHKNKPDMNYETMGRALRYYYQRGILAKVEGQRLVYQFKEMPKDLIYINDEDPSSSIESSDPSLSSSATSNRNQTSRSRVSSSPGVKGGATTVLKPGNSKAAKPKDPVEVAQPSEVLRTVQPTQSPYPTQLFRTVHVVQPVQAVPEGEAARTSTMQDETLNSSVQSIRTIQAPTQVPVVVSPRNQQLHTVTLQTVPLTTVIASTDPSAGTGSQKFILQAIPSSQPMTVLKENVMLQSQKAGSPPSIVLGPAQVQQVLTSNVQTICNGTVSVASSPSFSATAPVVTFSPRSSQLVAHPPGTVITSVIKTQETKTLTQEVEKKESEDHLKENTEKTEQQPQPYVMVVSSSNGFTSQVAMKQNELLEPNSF
# Chain of SPIB (Q01892 whole entry): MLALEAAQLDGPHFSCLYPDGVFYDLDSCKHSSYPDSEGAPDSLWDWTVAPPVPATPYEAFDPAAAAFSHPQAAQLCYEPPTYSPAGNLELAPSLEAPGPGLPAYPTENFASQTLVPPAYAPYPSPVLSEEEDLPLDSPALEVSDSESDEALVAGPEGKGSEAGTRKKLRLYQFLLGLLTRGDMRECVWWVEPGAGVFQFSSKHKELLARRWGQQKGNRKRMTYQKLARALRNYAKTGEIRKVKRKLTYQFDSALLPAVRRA
sequence,measurement,setting,value
AGTACT,binding signal,FLI1,"1.22 fold enrichment (6-mer frequency, TF over GST control)"
same,binding signal,ELK1,"1.41 fold enrichment (6-mer frequency, TF over GST control)"
same,binding signal,GABPA,"1.19 fold enrichment (6-mer frequency, TF over GST control)"
same,binding signal,ERG,"1.25 fold enrichment (6-mer frequency, TF over GST control)"
same,binding signal,ELF1,"1.22 fold enrichment (6-mer frequency, TF over GST control)"
same,binding signal,EHF,"1.27 fold enrichment (6-mer frequency, TF over GST control)"
same,binding signal,SPI1,"1.25 fold enrichment (6-mer frequency, TF over GST control)"
same,binding signal,SPIB,"1.13 fold enrichment (6-mer frequency, TF over GST control)"
same,binding signal,ELK3,"1.44 fold enrichment (6-mer frequency, TF over GST control)"
